# Inconclusive results are not listed. Active and inactive are the calls of the source. The calls were made as follows, unless noted: active = hit-call score of the fitted dose curve at least 0.9, where 1 is the maximum; inactive = score below 0.9.
# Legend:
# [1] = CCTE_Shafer_MEA_acute_AB: CCTE's Alamar Blue Assay for Cytotoxicity in the Neural Acute Assay, Shafer Lab (AID 2284069; active = hit-call score of the fitted dose curve at least 0.9, where 1 is the maximum;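 also: active compounds lower the viability signal compared with DMSO wells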)
# Method in brief: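 Primary rat cortical neurons on MEA plates, exposed acutely after baseline recording on day 13 or 15 post-plating. Viability by CellTiter Blue resazurin reduction (1:6 reagent dilution), fluorescence 544/590 nm; loss of signal versus DMSO.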
# [2] = CCTE_Shafer_MEA_acute_LDH: CCTE's Lactate Dehydrogenase Assay for Cytotoxicity in the Neural Acute Assay, Shafer Lab (AID 2284086; active = hit-call score of the fitted dose curve at least 0.9, where 1 is the maximum;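 also: active means LDH release rises above DMSO vehicle level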)
# Method in brief: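 Released lactate dehydrogenase, read at 490 nm, indicated cytotoxicity after acute 40-min compound treatment of rat cortical neuron networks grown on 48-well MEA plates.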
# [3] = test system: DIO2 (gene 1734); assay: CCTE_GLTED_hDIO2: CCTE's human Deiodinase 2 (DIO2) Inhibition Assay, Great Lakes Toxicology and Ecology Division (GLTED) Lab (AID 2284050; active = hit-call score of the fitted dose curve at least 0.9, where 1 is the maximum)
# Method in brief: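 In this cell-free test, chemicals are exposed to human deiodinase type 2 for 3 hours. Released iodide is determined spectrophotometrically via the Sandell-Kolthoff method, and signal loss relative to DMSO is fitted.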
# [4] = test system: DIO3 (gene 1735); assay: CCTE_GLTED_hDIO3: CCTE's human Deiodinase 3 (DIO3) Inhibition Assay, Great Lakes Toxicology and Ecology Division (GLTED) Lab (AID 2284055; active = hit-call score of the fitted dose curve at least 0.9, where 1 is the maximum;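 also: potency is for inhibition seen as loss of released iodide signal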)
# Method in brief: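 Enzyme activity is tracked as iodide release from substrate by recombinant human DIO3 over 3 h with chemical present. A second Sandell-Kolthoff step converts iodide to an absorbance signal, fitted relative to DMSO.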
# [5] = CCTE_Shafer_MEA_dev_spike_duration_mean: CCTE's Neural Network Formation Assay for Mean Spike Duration, Shafer Lab (AID 2284051);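 also: mean network spike duration pooled as area under curve over DIV 5 to 12 recordings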;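 as to AC50: potency for a decrease in mean network spike duration versus DMSO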
# Method in brief: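 Primary rat cortical neurons on 16-electrode MEA wells (PEI-coated, laminin in plating drop), exposed from plating through DIV 12 with compound renewed at DIV 5 and 9. Mean network-spike duration recorded DIV 5, 7, 9, 12; trapezoidal AUC across days, DMSO baseline.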
# [6] = CCTE_Shafer_MEA_dev_network_spike_duration_std: CCTE's Neural Network Formation Assay for Standard Deviation of Network Spike Duration, Shafer Lab (AID 2284052);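 also: area under curve of spike duration SD across recording days 5 to 12; hits are decreases in network spike duration SD versus DMSO vehicle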
# Method in brief: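 Primary rat cortical neurons on PEI-coated 16-electrode MEA wells, exposed from plating day 0 through day 12 with compound renewed at DIV 5 and 9. Network spike duration SD recorded on days 5, 7, 9, 12, collapsed as trapezoidal AUC; loss-of-signal fit versus DMSO.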
# [7] = CCTE_Shafer_MEA_dev_per_network_spike_spike_percent: CCTE's Neural Network Formation Assay for Percent of Spikes in a Network Spike, Shafer Lab (AID 2284054)
# Method in brief: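 Primary rat cortical neurons on 16-electrode MEA wells (PEI-coated, laminin at plating), exposed from day 0 with renewal at DIV 5 and 9; spikes within 0.05 s of network-spike peaks over total spikes, AUC across days 5, 7, 9, 12.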
# [8] = CCTE_Shafer_MEA_dev_LDH: CCTE's Lactate Dehydrogenase Assay for Cytotoxicity in the Neural Network Formation Assay, Shafer Lab (AID 2284068; active = hit-call score of the fitted dose curve at least 0.9, where 1 is the maximum;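 also: exposure for twelve days from plating with re-dosing on DIV 5 and 9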)
# Method in brief: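 Primary rat cortical neurons were plated on PEI/laminin MEA plates and exposed from day 0 for twelve days, with compound renewed at DIV 5 and 9. Cytotoxicity was determined by spectrophotometric LDH assay relative to DMSO.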
# [9] = CCTE_Shafer_MEA_dev_AB: CCTE's Alamar Blue Assay for Cytotoxicity in the Neural Network Formation Assay, Shafer Lab (AID 2284083; active = hit-call score of the fitted dose curve at least 0.9, where 1 is the maximum;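 also: twelve days of exposure from plating with re-dosing on DIV 5 and 9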)
# Method in brief: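 Primary rat cortical neurons on PEI-coated 48-well MEA plates, 1.5 x 10^5 cells/well in laminin drop; compound exposure from day 0 of plating for twelve days, renewed at medium changes on DIV 5 and 9. Viability read as resazurin reduction by fluorescence, relative to DMSO.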
# [10] = CCTE_Shafer_MEA_dev_mutual_information_norm: CCTE's Neural Network Formation Assay for Mutual Information Normalization, Shafer Lab (AID 2284091);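 as to AC50: mutual information between electrodes summarised as area under curve across four recording days; potency is for a decrease in mutual information relative to DMSO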
# Method in brief: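 Rat cortical cultures, 48-well MEA, continuous exposure DIV 0–12 with full media/compound change DIV 5 and 9. Readout: inter-electrode mutual information, AxIS adaptive spike detection; AUC across DIV 5/7/9/12 recordings; DMSO baseline, negative fitting direction.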
# [11] = CCTE_Shafer_MEA_dev_correlation_coefficient_mean: CCTE's Neural Network Formation Assay for Mean Correlation Coefficient, Shafer Lab (AID 2284093);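 as to AC50: well mean pairwise spike train correlation integrated as AUC over recording days 5 to 12; potency fitted for loss of correlation relative to DMSO vehicle wells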
# Method in brief: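 Spontaneous activity recorded on days 5, 7, 9 and 12 post-plating; pairwise spike correlations are averaged across active electrodes and collapsed to an area-under-curve. Rat cortical cultures are dosed from plating through 12 days, with compound renewed at media changes.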
# [12] = IUF_NPC1b_proliferation_BrdU_72hr: Leibniz Research Institute for Environmental Medicine (IUF) 72-hour Neural Progenitor Cell Bromodeoxyuridine (BrdU) Proliferation Assay (NPC1b) (AID 2284207)
# Method in brief: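 hNPC spheres (primary, GW 16-19 fetal cortex), single sphere/well, EGF+FGF medium; 72 h compound, no renewal; BrdU pulse last 16 h; luminescent ELISA; activity vs DMSO baseline; growth-factor withdrawal as positive control.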
# [13] = IUF_NPC1a_proliferation_area_72hr: Leibniz Research Institute for Environmental Medicine (IUF) 72-hour Neural Progenitor Cell Proliferation Area Assay (NPC1a) (AID 2284208)
# Method in brief: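 Proliferation is scored as sphere area gain in primary human fetal neural progenitors treated for 72 h in EGF/FGF-containing medium. Viability, LDH and BrdU readouts come from the same wells.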
# [14] = IUF_NPC1_viability_72hr: Viability Assessment at 72 hours in the Leibniz Research Institute for Environmental Medicine (IUF) Neural Progenitor Cell Proliferation Assay (NPC1) (AID 2284209)
# Method in brief: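 Each well receives one 0.3 mm progenitor sphere from fetal brain cortex; test chemical is added at plating and left three days. Viability comes from alamar blue fluorescence, multiplexed with LDH and BrdU readouts in the same well.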
# [15] = CCTE_Mundy_HCI_Cortical_Synap_Neur_Matur_NeuriteSpotCountPerNeuriteLength: CCTE's Synaptogenesis and Neurite Maturation Assay in rat cortical cells for Neurite Spot Count per Neurite Length, Mundy Lab (AID 2284210)
# Method in brief: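 Rat primary cortical cultures, glia arrested with AraC at DIV 5, were dosed with media change at DIV 7 and fixed at DIV 12. Synaptophysin puncta per MAP2-labelled neurite length were quantified by high-content imaging versus DMSO.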
# [16] = CCTE_Mundy_HCI_Cortical_Synap_Neur_Matur_BPCount: CCTE's Synaptogenesis and Neurite Maturation Assay in rat cortical cells for Branch Point Count, Mundy Lab (AID 2284211)
# Method in brief: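 Branch point number is quantified by automated imaging of fluorescently labelled neurites and synapses in rat primary cortical neurons exposed from DIV 7 to DIV 12. Activity is analysed relative to DMSO negative control.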
# [17] = UKN2_HCS_IMR90_neural_migration: University of Konstanz (UKN) Leist Lab Neural Crest Cell Migration Assay in human induced IMR90 Pluripotent Stem Cells (UKN2) (AID 2284204); details: actives raise or lower the signal
# Method in brief: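 iPSC-derived IMR90 neural crest cells on PLO/laminin/fibronectin were seeded around silicone stoppers; after stopper removal, migration in N2-S medium with EGF and FGF ran 24 h before 24 h chemical exposure. Calcein-AM/Hoechst high-content imaging; bidirectional fit versus DMSO.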
smiles,measurement,setting,value
OCCCCO,outcome,[1],inactive
same,outcome,[2],inactive
O=S1(=O)OC(c2cc(Br)c(O)c(Br)c2)(c2cc(Br)c(O)c(Br)c2)c2ccccc21,AC50,[3],36.4 µM (active)
same,AC50,[4],13 µM (active)
CC(C)[C@@H](Nc1ccc(C(F)(F)F)cc1Cl)C(=O)OC(C#N)c1cccc(Oc2ccccc2)c1 (some centres not stated),AC50,[5],25.8 µM (active)
same,outcome,[6],inactive
same,AC50,[7],14.5 µM (active)
same,AC50,[8],23.5 µM (active)
same,outcome,[1],inactive
same,AC50,[9],14.5 µM (active)
same,outcome,[2],inactive
same,AC50,[10],9.36 µM (active)
same,AC50,[11],14.5 µM (active)
same,outcome,[12],inactive
same,outcome,[13],inactive
same,outcome,[14],inactive
same,outcome,[15],inactive
same,outcome,[16],inactive
CS(=O)(=O)c1ccc(C(=O)C2C(=O)CCCC2=O)c(Cl)c1COCC(F)(F)F,outcome,[5],inactive
same,outcome,[6],inactive
same,outcome,[7],inactive
same,outcome,[9],inactive
same,outcome,[2],inactive
same,outcome,[10],inactive
same,outcome,[11],inactive
same,outcome,[12],inactive
same,outcome,[13],inactive
same,outcome,[14],inactive
same,outcome,[15],inactive
same,outcome,[16],inactive
NC(=O)c1ccc(N)nc1,AC50,[5],7.59 µM (active)
same,AC50,[6],7.69 µM (active)
same,AC50,[7],6.23 µM (active)
same,AC50,[8],6.05 µM (active)
same,AC50,[9],8.53 µM (active)
same,AC50,[10],7.61 µM (active)
same,AC50,[11],4.57 µM (active)
same,outcome,[15],inactive
same,AC50,[16],9.07 µM (active)
CCOCn1c(-c2ccc(Cl)cc2)c(C#N)c(Br)c1C(F)(F)F,AC50,[5],6.23 µM (active)
same,AC50,[6],1.64 µM (active)
same,AC50,[7],10.8 µM (active)
same,AC50,[8],12.1 µM (active)
same,AC50,[9],20.4 µM (active)
same,AC50,[10],1.72 µM (active)
same,AC50,[11],5.53 µM (active)
same,AC50,[17],9.47 µM (active)
same,outcome,[12],inactive
same,AC50,[13],26.3 µM (active)
same,AC50,[14],26.8 µM (active)
same,AC50,[15],22.7 µM (active)
same,AC50,[16],13.1 µM (active)
